Results: PubChem BioAssay (EPA / NIEHS)
Calls of active or inactive are those of the source. Rule for the calls: active = hit-call score of the fitted dose curve at least 0.9, where 1 is the maximum; inactive = score below 0.9.

Test: ATG_GLI_CIS: Attagene CIS-FACTORIAL HepG2 Assay for human Zinc Finger Protein GLI1 (AID 2282945)
Conditions: HepG2, Attagene cis-factorial reporter mRNA, GLI element; actives raise or lower the signal
Experimental: ATG_CIS is a cell-based, multiplexed-readout assay that uses HepG2, a human liver cell line, with measurements taken at 24 hours after chemical dosing in a 24-well plate.ATG_GLI_CIS is one of 52 assay component(s) measured or calculated from the ATG_CIS assay. It is designed to make measurements of mRNA induction, a form of inducible reporter, as detected with fluorescence intensity signals by Reverse transcription polymerase chain reaction (RT-PCR) and Capillary electrophoresis technology.Data from the assay component ATG_GLI_CIS was analyzed into 1 assay endpoint. This assay endpoint, ATG_GLI_CIS, was analyzed with bidirectional fitting relative to DMSO as the negative control and baseline of activity. Using a type of inducible reporter, measures of mRNA for gain or loss-of-signal activity can be used to understand the reporter gene at the transcription factor-level as they relate to the gene GLI1. Furthermore, this assay endpoint can be referred to as a primary readout, because this assay has produced multiple assay endpoints where this one serves a reporter gene function. To generalize the intended target to other relatable targets, this assay endpoint is annotated to the dna binding intended target family, where the subfamily is zinc finger.
Human liver HepG2 cells are transiently transfected with multiple reporter transcription units (MRTUs) in 6-well plates using FuGene 6 reagent (Roche; 3 ml FuGene/1 mg DNA). The MRTU constructs are regulated by a cis-regulating element (promoter). […] A major difference between the CIS and TRANS system is that in CIS activities of endogenous TFs are measured, whereas the TRANS assay evaluates changes in activities of exogenous, chimeric NR-Gal4 proteins. […] At the end of 24 hour incubation, total RNA was isolated using TriZol reagent (Invitrogen). The isolated RNA is then reverse-transcribed using oligo(dT) primer and Mo-MLV reverse transcriptase (Invitrogen) with DNAse I (Ambion) treatment for 30 min. The one-tenth of the produced cDNA was amplified by PCR using Taq DNA polymerase (Invitrogen) and two reporter sequence-specific primers. The PCR products were fluorescently labeled by primer extension with 6-arboxyfluorescein (6-FAM) 5'-labeled reporter sequence-specific primer (2 min at 95 C, 20 s at 68 C and 10 min at 72 C) and these products were digested with 5U of HpaI (New England Biolabs) for 2h at 37 C. The fragments were purified using Qiaquick PCR columns (Qiagen), analyzed on an ABI 3130xL genetic analyzer (Applied Biosystems) with peak positions identified by using a set of X-rhodamine (ROX)-labeled MapMarker1000 molecular weight standards (BioVentures). The raw capillary electrophoresis data was processed using Attagraph software (Attagene).
For `Cc1cc(O)c(C(C)(C)C)cc1C(C)(C)C`, the outcome was “inactive”. In the case of `OCCCCC(F)(F)C(F)(F)C(F)(F)C(F)(F)F`, the outcome is reported as “inactive”. With `CCCCCCCC/C=C\CCCCCCCC(=O)OCC(O)CO` (stereo not given) the outcome was “inactive”. In the case of `FC(F)(F)C(F)(F)C(F)(F)C(F)(F)C(F)(F)C(F)(F)C(F)(F)CCI`, the outcome is reported as “inactive”. With `CC(C)=CCCC(C)O` (stereo not given) the outcome was “inactive”. In the case of `CN(C(=O)C(F)(F)C(F)(F)C(F)(F)F)[Si](C)(C)C`, the outcome is reported as “inactive”. For `CCn1c2ccccc2c2ccccc21`, the outcome was “inactive”. In the case of `O=c1[nH]cccc1O`, the outcome is reported as “inactive”. For `OCC1CCCO1` (stereo not given), the outcome was “inactive”. With `CSc1ccc(O)cc1C` the outcome was “inactive”. With `Nc1cccnc1N` the outcome was “inactive”. In the case of `CO[Si](C)(CCC(F)(F)C(F)(F)C(F)(F)C(F)(F)C(F)(F)C(F)(F)F)OC`, the outcome is reported as “inactive”. With `OC(O)C(F)(F)C(F)(F)F` the outcome was “inactive”. With `CCCCCCCCCCCCCC[P+](CCCC)(CCCC)CCCC` the outcome was “inactive”. With `COc1ccccc1C=O` the outcome was “inactive”. In the case of `CCN(CC)c1ccc(C=O)c(O)c1`, the outcome is reported as “inactive”. In the case of `Nc1c(Br)cc([N+](=O)[O-])cc1Br`, the outcome is reported as “inactive”. In the case of `CN1CN(C)CN(C)C1`, the outcome is reported as “inactive”. For `O=C(c1ccccc1)c1ccc(O)cc1O`, the outcome was “inactive”. For `CC(C)CCCC(C)CCO` (stereo not given), the outcome was “inactive”. For `C#CC(O)CCC` (stereo not given), the outcome was “inactive”. For `O=C(Cl)c1ccc(Cl)cc1Cl`, the outcome was “inactive”. In the case of `NCC(F)(F)C(F)(F)C(F)(F)C(F)(F)C(F)(F)C(F)(F)F`, the outcome is reported as “inactive”. In the case of `CCOCOCC`, the outcome is reported as “inactive”. With `CCN(CC)c1ccc2c(c1)Oc1cc(N(CC)CC)ccc1C21OC(=O)c2ccccc21` the outcome was “inactive”. In the case of `CC(=O)c1ccccc1N`, the outcome is reported as “inactive”. For `Cc1cnccn1`, the outcome was “inactive”. For `CCCCC(CC)COC(=O)c1ccc(N(C)C)cc1` (stereo not given), the outcome was “inactive”. With `O=C(O)C(F)(F)C(F)(F)C(F)(F)C(=O)O` the outcome was “inactive”. With `CCCCOC(=O)C(C)O` (stereo not given) the outcome was “inactive”. With `CCOC(=O)C1CC(=O)C(=C(O)C2CC2)C(=O)C1` (stereo not given) the outcome was “inactive”. In the case of `CCCCCCCC/C=C\CCCCCCCC(=O)N(C)CC(=O)O`, the outcome is reported as “inactive”. For `COC(F)(C(F)F)C(F)(F)F` (stereo not given), the outcome was “inactive”. In the case of `O=S(=O)(OCC(F)(F)F)C(F)(F)C(F)(F)C(F)(F)C(F)(F)F`, the outcome is reported as “inactive”. In the case of `Cc1cc(=O)[nH]c(C(C)C)n1`, the outcome is reported as “inactive”. With `CC(C)OC(=O)COc1ccc(Cl)cc1Cl` the outcome was “inactive”. In the case of `CC1=CCC(=O)O1`, the outcome is reported as “inactive”. For `CCOC(OCC)OCC`, the outcome was “inactive”. With `C[Si](C)O[Si](C)C` the outcome was “inactive”. For `CCCCCCCCCCCCCCCCC`, the outcome was “inactive”.
